# Experimental data reported in PubChem BioAssay AID683 (University of Pittsburgh Molecular Library Screening Center, 2007).
# The list shows a part of the results. Unmarked numbers belong to inactive results. Rule as the data show it: active = EC50 below about 50 µM; inactive = the rest.
# Assay: H2O2 producers via compound redox cycling – biochemical, 1.0 mM DTT, Cdc25B catalytic domain, artefact control, dose response (AID 683)
# Details: cell-free redox cycling H2O2 generation
row,SMILES,EC50
1,COc1cccc2c(C)c(C(=O)O)[nH]c12,> 50 µM
2,c1ccc(CSc2nnc(-c3ccco3)c(-c3ccco3)n2)cc1,> 50 µM
